Experimental data taken from PubChem BioAssay AID977607 (Broad Institute, 2014).
Screen size: about 1,500 compounds; about 460 (31%) were called active. Another 1% or so got no clear call; they are omitted.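 Rule for the calls: active = curve reaches 40% activation over neutral controls at an AC40 no higher than the top valid tested concentration; inconclusive = no clear call, values can overlap the other calls; inactive = signal moving opposite to the expected increase, and the rest.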 These entries were drawn from the full list. Potency and affinity values are given separately.

Assay: GLuc-reported insulin release enhancers, glucose-stimulated beta cells – cell-based, INS-1E, Gaussia luciferase, luminescence, cherry-pick, set 2, dose response (AID 977607);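 note: 0% = median of the plate neutral control wells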
Conditions: INS-1E GLuc insulin secretion reporter, 2-3 h, hits give high values; at 35 µM, 100% = signal doubled over neutral wells unless noted

Max activation, inactive:
COc1cc2ccc(C(C)=O)cc2cc1OC 29.7% [at 0.0016 µM, 100% = signal doubled over neutral wells], COc1ccc(CC(=O)c2ccc(OC)c(OC)c2)cc1 18.3% [at 0.0016 µM, 100% = signal doubled over neutral wells], COc1ccc(C(C)=O)cc1CSCc1cc(C(C)=O)ccc1OC 10.8%, CC(C)c1ccc2oc(=O)cc(CN3CCCCC3)c2c1 -12.8%, Cc1cc2oc(=O)cc(CN3CCOCC3)c2c(C)c1Cl -12.4% [at 0.0016 µM, 100% = signal doubled over neutral wells], COc1ccc(-c2cc(C(F)(F)F)n3nc(C(=O)O)cc3n2)cc1OC 13.4%, Cc1ccccc1Cc1c(C)nc2c(C(=O)NCc3ccco3)cnn2c1C -44.9%, C[C@H]1[C@@H](c2ccccc2)Oc2c(Cl)cccc2S(=O)(=O)N1C -29.7% [at 11 µM, 100% = signal doubled over neutral wells], CCN1CCN(c2nnc(-c3ccccc3)c3ccccc23)CC1 13.4% [at 0.135 µM, 100% = signal doubled over neutral wells], COC(=O)Cn1cc(C#N)c2ccccc21 43% [at 0.42 µM, 100% = signal doubled over neutral wells], CN(C)C(=O)c1ccc(-c2ccc([C@@H]3[C@@H](CO)N4C(=O)CN(C(=O)C5CC5)C[C@@H]34)cc2)cc1 31.8% [at 0.046 µM, 100% = signal doubled over neutral wells], C/C=C1\COC(C(=O)NCc2ccccc2)(C(F)(F)F)C=C1C=C(C)C (configuration not stated) -29.1%, CN(c1ccc(F)cc1)S(=O)(=O)c1ccc(Cl)c(C(=O)NCC2CCCO2)c1 (configuration not stated) -19.1%, CN(C(=O)[C@H]1O[C@@H](n2cnc(C(N)=O)n2)[C@H](O)[C@@H]1O)c1ccccc1 -24.3% [at 1.2 µM, 100% = signal doubled over neutral wells], CN1CCSc2ccc(C(=O)Nc3cccc(F)c3)cc21 -34.2%, Cc1nc2c(c(N3CCOCC3)n1)OCC(=O)N2 52.8%, COc1cc(C2N(C)CCC3(OCCO3)C2(C)C)cc(OC)c1OC (configuration not stated) -12.6% [at 0.0016 µM, 100% = signal doubled over neutral wells], COc1ccc(-c2nnc3sc(-c4ccco4)nn23)cc1OC -14.1% [at 0.046 µM, 100% = signal doubled over neutral wells], CCSc1nnc2ccc(-c3cccs3)nn12 23.8%, CC/C(O)=C1\C(=O)CC(c2ccccc2)CC1=NC(C)C (configuration not stated) -12.6% [at 1.2 µM, 100% = signal doubled over neutral wells], CCN(CC)CCn1c(=N)n(CC(O)COc2ccccc2)c2ccccc21 (configuration not stated) -13.8% [at 3.8 µM, 100% = signal doubled over neutral wells], CCOC1=C2[C@H](c3ccc(C)cc3)N(S(=O)(=O)c3ccc(C)cc3)C[C@H]2n2c(=O)n(-c3ccccc3)c(=O)n2C1 -23.2% [at 0.005 µM, 100% = signal doubled over neutral wells], Cc1ccc(C(CC(=O)O)NC(=O)c2ccc(S(=O)(=O)N3CC(C)OC(C)C3)cc2)cc1 (configuration not stated) -15.8% [at 0.42 µM, 100% = signal doubled over neutral wells], CNc1nc(N)c(C(=O)C(C)(C)C)s1 27.9% [at 11 µM, 100% = signal doubled over neutral wells], CC1(C)Cc2c(c(-c3ccco3)nc3n[nH]c(N)c23)CO1 25% [at 0.135 µM, 100% = signal doubled over neutral wells], CN=C1c2ccccc2CN1c1cccc(C(=O)OC)c1 14.7%, O=S(=O)(c1ccc(NCCCO)nc1)N1CCOCC1 -14.1% [at 0.015 µM, 100% = signal doubled over neutral wells], COC(=O)c1c(C)oc(C)c1S(=O)(=O)Nc1ccc(C(C)C)cc1 -24.4%, Cc1ccc(-c2cnc3cccnn23)cc1F 39% [at 0.015 µM, 100% = signal doubled over neutral wells], COC(=O)c1ccc(Oc2ccc(C(F)(F)F)cn2)cc1 -19.1% [at 0.135 µM, 100% = signal doubled over neutral wells], Cc1nc2c(-c3ccc(F)cc3)cnn2c2c1CCC2 -15.5% [at 0.0016 µM, 100% = signal doubled over neutral wells], COC(=O)C[C@@H]1C=C[C@H](NC(=O)Cc2ccccn2)[C@@H](CO)O1 -17.5% [at 0.015 µM, 100% = signal doubled over neutral wells], COCCNC(=O)CCCn1c(=O)c2ccccc2n(Cc2ccccc2C#N)c1=O -20.3% [at 0.015 µM, 100% = signal doubled over neutral wells], CCc1c(C(=O)Nc2ccc(C)c(C)c2)[nH]c(C)c1C(C)=O -21.4% [at 11 µM, 100% = signal doubled over neutral wells], CCN(c1ccccc1)S(=O)(=O)c1ccc(OC)c(OC)c1 12.1%, COc1ccc(S(=O)(=O)N2CCC(C(=O)NCc3ccccn3)CC2)cc1OC 32.9% [at 3.8 µM, 100% = signal doubled over neutral wells], COc1ccc(N2CCN(S(=O)(=O)c3ccc(-c4cc(C)no4)s3)CC2)cc1 -17.8% [at 0.135 µM, 100% = signal doubled over neutral wells]
